Screens (PubChem)
CHT block: inhibits the human high affinity choline transporter. Q9GZV3. CHT-expressing cells, membrane potential dye, choline response; active compounds read low. B-score at 10 µM. 0.86% of 310,000 active;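 active means B-score over 3 SD under the library average, and starting fluorescence ratio not unusually high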;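 further: choline stimulus applied at its EC90 after an EC20 pre-addition; B-score computed on integrated fluorescence ratio after choline addition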
ANO1 block: blocks the mouse calcium-activated chloride channel TMEM16A | Q8BHY3 | HEK293 TMEM16A/YFP iodide influx fluorescence, ionomycin | normalized B-score (activity score, 25-100; higher = stronger inhibition) at 10 µM | 1.2% of 310,000 active | AID 588511;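 active means ratio plate-corrected score three or more library SD toward inhibition, starting fluorescence score within five deviations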;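 further: score derived from kinetic fluorescence span divided by baseline fluorescence per well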
CHT PAM: allosteric activators of human choline transporter CHT | CHT-expressing cells, membrane potential dye, choline EC20; active compounds read high; LV-AA mutant CHT in HEK293 cells | AID 488977 | 0.49% of 310,000 active | Q9GZV3 | B-score at 10 µM;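 active means initial fluorescence not abnormally high and integrated response B-score, plate-corrected, over 3 SD above library mean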
TMEM16A act: activates or potentiates the mouse TMEM16A chloride channel; HEK293 TMEM16A/YFP-H148Q/I152L, iodide quench fluorescence; active compounds read low; B-score at 10 µM; 0.3% of 340,000 active;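 active means fluorescence-ratio B-score plate-corrected deviation score at least 3 library SD below zero, with starting fluorescence score within 5 deviations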;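 further: channel opened by trigger with iodide after compound preincubation; score built on the fluorescence ratio of max minus min over baseline; more negative score means more quench and so TMEM16A activation or potentiation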
Kir21 block: Kir2.1 (mouse) channel inhibition; P35561; HEK293-Kir2.1, FluxOR thallium flux fluorescence; active compounds read low; B-score at 10 µM; 0.85% of 310,000 active; AID 1672;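 active means fluorescence ratio B-score at or below minus 3 SD of library scores, with starting-brightness B-score within 2 SD, cut at about -4.2 in these data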;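 further: channel flux triggered by added potassium and thallium sulfate stimulus; B-score of peak minus minimum fluorescence over baseline after thallium stimulus; more negative B-score means stronger Kir2.1 block with less thallium influx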
Target sequence (P35561 whole entry, looked up): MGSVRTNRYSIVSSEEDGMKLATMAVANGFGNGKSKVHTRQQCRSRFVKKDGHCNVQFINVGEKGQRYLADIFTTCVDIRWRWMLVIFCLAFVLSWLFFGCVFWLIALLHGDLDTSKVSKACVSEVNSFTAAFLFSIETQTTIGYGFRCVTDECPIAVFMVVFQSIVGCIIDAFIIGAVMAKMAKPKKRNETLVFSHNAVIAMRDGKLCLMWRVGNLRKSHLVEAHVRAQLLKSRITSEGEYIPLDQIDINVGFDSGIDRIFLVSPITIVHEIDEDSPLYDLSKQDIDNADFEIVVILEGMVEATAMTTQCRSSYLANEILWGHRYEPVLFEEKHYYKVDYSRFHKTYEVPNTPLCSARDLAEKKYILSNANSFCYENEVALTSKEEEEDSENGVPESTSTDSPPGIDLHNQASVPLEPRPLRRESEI
Rce1 inh: blocks yeast Ras-converting enzyme; 0.27% of 290,000 active; yeast membranes, quenched prenylated peptide cleavage fluorescence; calls only; Q03530;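 active means fall in fluorescence gain of 50% or more versus controls, with final raw signal at or below 3038400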;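 further: plate controls were neutral control wells for no effect and wells lacking membranes for full effect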
TMEM16A reconf: TMEM16A (mouse) chloride channel inhibition, re-confirmation; inhibition, % at 10 µM; AID 652189; 39% of 2,300 active; shares compounds with ANO1 block; HEK293 TMEM16A/YFP-H148Q, iodide quench fluorescence; ionomycin added to raise cell calcium;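 active means mean duplicate percent inhibition, scaled so buffer wells are 0 and the reference blocker 100, over three buffer SD above buffer mean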
TMEM16A Ca cntr: calcium mobilization counter-screen hit for TMEM16A inhibitor series. shares compounds with ANO1 block. TMEM16A/YFP HEK293, Fluo4 calcium mobilization. 2% of 2,300 active. calcium response (% of ionomycin), % at 10 µM;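 active means duplicate-averaged calcium signal over 20% of the ionomycin maximum, relative to buffer baseline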;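 further: each well's signal is peak minus trough fluorescence divided by its pre-addition baseline; 0% = buffer wells and 100% = ionomycin wells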
YFP-HEK293 quench: parental YFP-HEK293 iodide quench counter-screen activity; 2,300 tested, under 10 active; YFP ratio F(max-min)/F0 at 10 µM; ionomycin; AID 652233; shares compounds with ANO1 block;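 active means yellow fluorescent protein signal ratio exceeding the buffer control mean by over 5 SD of those controls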;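 further: ratio is mean of duplicate wells from kinetic YFP trace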
ClC-1 rat inh: selectivity of TMEM16A inhibitors: inhibition of rat ClC-1 chloride channel; CHO ClC-1-YFP, iodide influx fluorescence quench; iodide control reads 0, buffer control 100; ratio percent, % at 10 µM; 2,300 tested, under 10 active; shares compounds with ANO1 block; AID 652236;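 active means duplicate-mean ratio percent above the mean of iodide-only control wells, which defines zero, plus 5 of their SD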;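 further: higher percent means stronger block of ClC-1 iodide influx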
An asterisk follows results filed as active; i = inactive; · = no result given. An excerpt weighted towards active compounds, which were near 3.2% of everything screened.

SMILES | CHT block | ANO1 block | CHT PAM | TMEM16A act | Kir21 block | Rce1 inh | TMEM16A reconf | TMEM16A Ca cntr | YFP-HEK293 quench | ClC-1 rat inh
Cc1ccccc1N1C(=O)C2CCCN2C1=S (configuration not stated) | · | · | · | i | · | · | · | · | · | ·
N#Cc1c(C(F)(F)F)cc(=O)n2c1[nH]c1ccccc12 | i | 100* | i | i | -0.7 | i | 35%* | 22%* | -1 | -20
Cc1cc(N2CCOCC2)nc(C(C)C)n1 | i | i | i | i | 0.87 | i | · | · | · | ·
CC(C)c1ccccc1OCC(=O)NCC(c1cccs1)N1CCOCC1 (configuration not stated) | i | 100* | i | i | -1.5 | i | 34%* | i | -1.3 | -3
COc1cccc(OCC(O)CN2CCc3ccccc3C2)c1 (configuration not stated) | i | i | i | i | -0.16 | i | · | · | · | ·
Cc1ccc(S(=O)(=O)C(C#N)c2nc3ccccc3nc2N2CCCC2)cc1 (configuration not stated) | i | i | i | i | -1.5 | i | · | · | · | ·
Brc1ccc(CNc2ccc3ncccc3c2)cc1 | i | i | i | i | -0.14 | i | · | · | · | ·
COc1ccc2cc(C(=O)NCCO)sc(=O)c2c1OC | i | 25* | i | i | -1.2 | i | i | i | -1.1 | -11
Clc1ccc(OCCSCc2nc3ccccc3[nH]2)cc1 | i | 100* | i | i | -1.2 | i | 20%* | i | -1.2 | -4
OCCNc1nc(-c2ccccc2)nc2ccccc12 | i | i | i | i | 0.09 | i | · | · | · | ·
CSc1nc2sc3c(c2c2nnnn12)CCCC3 | i | 100* | i | i | 1.3 | i | i | i | -1.2 | -8
Cc1ccc(-c2noc(Cn3nc(C(=O)O)c4ccccc4c3=O)n2)cc1 | i | i | i | i | 1.8 | i | · | · | · | ·
CC(Sc1nc2ccccc2s1)C(=O)c1c(N)n(C)c(=O)n(C)c1=O (configuration not stated) | i | 100* | i | i | 0.5 | i | i | i | -1.2 | -8
CC(C)n1nnnc1-c1cccc(Cl)c1 | i | i | i | i | 0.8 | i | i | i | -1.2 | -8
CC(C)(C)c1cc(C(=O)NNc2cc(C(F)(F)F)ccc2Cl)n(Cc2ccccc2)n1 | i | i | i | i | 1.9 | i | · | · | · | ·
Cc1occc1-c1nnc(-c2cc([N+](=O)[O-])cc([N+](=O)[O-])c2)o1 | i | i | i | i | -0.04 | i | · | · | · | ·
CCCn1c(CC)nc([N+](=O)[O-])c1Sc1ccc(F)cc1 | i | 25* | i | i | 1.2 | i | i | i | -0.95 | -6
COc1cc2c(cc1NC(=O)c1cc(-c3ccncc3)nc3ccc(C)cc13)oc1ccccc12 | i | 25* | i | i | 0.25 | i | i | i | -1.2 | -6
CCCOC(=O)c1ccc(Oc2cn[nH]c2-c2ccc(OCC)cc2O)cc1 | i | i | i | i | 1.1 | i | · | · | · | ·
c1ncn(C23CC4CC(CC(C4)C2)C3)n1 | i | i | i | i | -0.42 | i | · | · | · | ·
O=C(CN(Cc1ccccc1F)C(=O)c1csnn1)NCc1ccc2c(c1)OCO2 | i | i | i | i | 0 | i | · | · | · | ·
Cc1ccc(Nc2nc3nonc3[nH]c2=O)cc1Cl | i | 100* | i | i | -0.01 | i | 40%* | i | -1 | -23
CCC1CCCCN1S(=O)(=O)c1ccc(NC(=O)c2ccncc2)cc1 (configuration not stated) | i | 25* | i | i | 0.18 | i | 22%* | i | -0.96 | -14
COc1ccc(-n2c(SCCC(=O)O)nnc2-c2ccncc2)cc1 | i | 100* | i | i | -2.8 | i | i | i | -1.2 | 2
Cc1ccc(OCCNS(=O)(=O)c2ccc(N3CCCC3=O)cc2)cc1C | i | i | i | i | 0.37 | i | · | · | · | ·
SMILES | CHT block | ANO1 block | CHT PAM | TMEM16A act | Kir21 block | Rce1 inh | TMEM16A reconf | TMEM16A Ca cntr | YFP-HEK293 quench | ClC-1 rat inh
COc1cc2c(cc1NC(=O)CCCCCN1C(=O)CCC1=O)oc1ccccc12 | i | 25* | i | i | 0.03 | i | i | i | -1.2 | -8
CCOC(=O)c1ccc2c(c1)N(CC(=O)N1CCCCC1)C(=O)C(C)(C)O2 | i | 100* | i | i | -0.09 | i | i | i | -1.2 | -4
O=C(C1=NN(c2ccccc2)C(=O)CC1)N1CCc2ccccc2C1 | i | i | i | i | 0.47 | i | · | · | · | ·
CC(C)(C)n1nnnc1C(c1ccc(C(F)(F)F)cc1)N(Cc1ccccc1)Cc1ccco1 (configuration not stated) | i | i | i | i | 0.74 | i | · | · | · | ·
CCOc1ccc(-n2ccnc2SCC(=O)NCc2ccc3c(c2)OCO3)cc1 | i | 100* | i | i | -3.5 | i | 20%* | i | -1.2 | -8
CC(=O)c1ccc(S(=O)(=O)Nc2c(C)nn(C)c2C)cc1 | · | · | · | i | · | · | · | · | · | ·
CCNC(=O)/C(=C\C=C\c1ccccc1)NC(=O)c1ccc(Br)o1 | i | i | i | i | 0.08 | i | · | · | · | ·
CCn1c(CCNC(=O)c2cccs2)nnc1SCC(=O)Nc1ccc(Cl)cc1 | i | 25* | i | i | -1.2 | · | i | i | -0.97 | -4
O=S1(=O)CC/C(=N\O)c2ccccc21 | i | 25* | i | i | -2 | i | i | i | -1.2 | -4
COCCn1c(-c2cccc([N+](=O)[O-])c2)nc2c1c(=O)[nH]c(=O)n2Cc1ccccc1 | i | i | i | i | -0.17 | i | · | · | · | ·
Cc1ccc(NC(=O)C(C)NS(=O)(=O)c2ccc(F)cc2)cc1C (configuration not stated) | i | 25* | i | i | 0.02 | i | i | i | -1.3 | -16
CSCCC(C(=O)N(C)CC(=O)Nc1cccc(F)c1)N1C(=O)c2ccccc2C1=O (configuration not stated) | · | · | · | i | · | · | · | · | · | ·
CC1=NN(c2ccccc2)C(=O)/C1=C\C=C1\N(C)c2ccccc2C1(C)C | i | i | i | i | 0.49 | i | 30%* | i | -0.82 | 4
